Compound activity deposited in PubChem BioAssay by National Center for Advancing Translational Sciences (NCATS).
D1 antag: antagonists of human D1 dopamine receptor. P21728. HEK293 TREx D1 cells, calcium flux, dopamine EC80; active compounds read low. activity change, negative = inhibition, % at 10 µM. 360,000 compounds, 3.2% hits; in the data active = activity change below about -30%; note: % is set by controls: 0 for no effect and ±100 for the full control effect
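Tetracycline-induced HEK293 Trex D1 cells, force-coupled to calcium, dye-loaded; compounds added and read 180 s, then EC80 dopamine added and calcium flux tracked kinetically another 180 s.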
D1 potentiator: human D1 dopamine receptor positive modulation | HEK293 TREx D1 cells, calcium flux, dopamine EC20 potentiation | 360,000 compounds, 0.036% hits | P21728 | potentiation, % at 10 µM | AID 504651; in the data active = potentiation above about 30%; note: 0% is about no effect
TRHR agonist: agonists of human TRH receptor. P34981. TRHR cells, calcium flux fluo-8, FDSS agonist mode. activation, % at 2 µM. 360,000 compounds, 0.18% hits; note: 0% is about no effect
Target sequence (P34981 whole entry, looked up): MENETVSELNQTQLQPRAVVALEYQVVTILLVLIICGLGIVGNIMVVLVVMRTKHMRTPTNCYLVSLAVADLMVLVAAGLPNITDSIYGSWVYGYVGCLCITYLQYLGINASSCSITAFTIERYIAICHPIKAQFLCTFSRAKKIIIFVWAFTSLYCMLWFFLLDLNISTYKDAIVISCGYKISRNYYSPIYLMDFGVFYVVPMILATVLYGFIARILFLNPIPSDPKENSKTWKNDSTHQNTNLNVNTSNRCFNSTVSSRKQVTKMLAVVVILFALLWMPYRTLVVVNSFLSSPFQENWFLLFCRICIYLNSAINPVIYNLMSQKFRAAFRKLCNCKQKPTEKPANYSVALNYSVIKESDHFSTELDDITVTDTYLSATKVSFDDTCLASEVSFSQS
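Agonist-mode FDSS calcium read (Ex 480/Em 530, 1 s cycles) in 1536-well TRHR cells with fluo-8 dye, after 10-cycle baseline and 23 nL compound addition; TRH at EC20 (10 nM final) added afterwards for the enhancer phase.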
D1 ag: activates the human D1 dopamine receptor. P21728. 360,000 compounds, 1% hits. AID 504660. HEK293 T-REx D1 cells, calcium flux, agonist mode. activation, % at 2 µM; note: 0% is about no effect
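Inducible HEK293 T-REx D1 cells, force-coupled to calcium signalling, were plated at 4000 cells/well with tetracycline and held overnight at 30 C. After no-wash calcium dye loading, compound-evoked calcium rise over 180 s flagged agonists.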
TRHR PAM: allosteric enhancers of human TRH receptor. P34981. TRHR cells, fluo-8 calcium fluorescence, EC20 TRH enhancement. enhancement, % at 2 µM. 360,000 compounds, 0.66% hits. AID 493056; in the data active = enhancement above about 30%; note: 0% is about no effect
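TRHR-expressing cells loaded with fluo-8 calcium dye were read kinetically (ex 480/em 530) during compound addition, then stimulated with an EC20 of TRH (10 nM final). Enhancement of the Gq-mediated intracellular calcium response was scored.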
* hit, by the source's call; . = not tested or not shown; ! = not active in a repeat. Shown are actives, neighbours in structure and some others; about 4.6% of the full set was active somewhere. Cut-off read from the data, not from the text of the source, unless noted: active = activation above about 30%; inactive = the rest.

SMILES | D1 antag | D1 potentiator | TRHR agonist | D1 ag | TRHR PAM
COc1ccc(S(=O)(=O)N2CCCC(C(=O)Nc3ccc(OC)c(OC)c3)C2)cc1 (stereo unspecified) | -31* | -2 | 0 | -1 | 3
COc1cc2c(=O)c(S(=O)(=O)c3ccc(F)cc3)cn(Cc3ccc(Cl)cc3)c2cc1OC | 4 | 4 | 0 | 3 | 4
COc1ccc(Cn2c(=O)c3oc4ccccc4c3n(Cc3ccccc3)c2=O)cc1 | -4 | -1 | 0 | 2 | 35*
Cc1ccc2cc(CN(Cc3cccs3)Cc3nnnn3C(C)(C)C)c3nnnn3c2c1 | -5 | -6 | 0 | 3 | 32*
CCN1CCC(N(Cc2ccc(F)cc2)C(=O)Nc2cccc(C(F)(F)F)c2)CC1 | -25 | 0 | 3 | 100* | 3
Cc1oc(-c2cccc(Cl)c2)nc1CSc1nnc(C)n2c1cc1occc12 | 3 | -4 | 0 | 0 | 4
C=CCOc1ccc(/C(O)=C2/C(=O)C(=O)N(CCCn3ccnc3)C2c2cccs2)cc1 (stereo unspecified) | -52* | -11 | 0 | 2 | -2
O=[N+]([O-])c1ccc(S(=O)(=O)N2CCn3cccc3C2c2ccc(Br)cc2)cc1 (stereo unspecified) | . | 2 | 0 | -2 | -5
Cc1ccc(C(=O)N2CCC(C(=O)NCc3cccnc3)CC2)cc1 | 5 | -2 | 0 | -1 | -1
Cc1ccccc1NC(=O)c1c(C)oc2ccc(O)c(CN(C)Cc3ccccc3)c12 | -17 | -4 | -1 | 0 | 6
O=C(COc1ccccc1)Nc1cccc(-c2ccc(N3CCOCC3)nn2)c1 | -73* | 2 | 0 | 1 | 4
O=[N+]([O-])c1ccc(-c2ccc(/C=N/O)o2)cc1 | 9 | 0 | 0 | 2 | 6
COC(=O)Cc1ccc(NC(=O)c2ccc(Br)o2)cc1 | -11 | -5 | -3 | -1 | -4
COc1ccccc1Oc1ccc(S(=O)(=O)NCc2ccccn2)cc1 | -54* | -8 | 0 | 14 | 6
Fc1ccc(-n2cc(CNCCc3ccccn3)c(-c3ccccc3Cl)n2)cc1 | 18 | -4 | 1 | 34* | 19
CC(C)(C)c1ccccc1OCCCCCNCCO | 18 | -6 | 3 | 33* | 22
O=C1CSC(=S)N1/N=C/c1cc(Br)c(O)c(Br)c1 | 4 | 0 | 160* | 422* | 32*
CCOC(=O)c1c(C)oc2nc(C)nc(NCCCN3CCN(c4cc(C)ccc4C)CC3)c12 | 14 | 4 | -1 | 2 | 5
O=C(Nc1ccc(Cl)cc1)NC1CCCCC1 | -18 | -5 | 2 | 9 | 5
COc1ccc(N2CCN(C(=O)c3cnn(-c4ccc(OC)cc4)c3C3CCN(C(=O)OC(C)(C)C)CC3)CC2)cc1 | -31* | -6 | -1 | 0 | 4
Cc1nc(N2CCCC2)ncc1C(=O)Nc1ccc(F)cc1F | -4 | 0 | 0 | -1 | 1
Cc1ccccc1NC(=O)c1ccc(F)c(S(=O)(=O)N(C)C2CCCCC2)c1 | -15 | -1 | 0 | 13 | -7
CCOc1ccc(S(=O)(=O)n2cnc(C)c2)cc1 | -44* | -6 | -2 | 7 | 1
O=C(c1ccccc1)c1nn(-c2cccc(Cl)c2)c2nc(-c3ccccc3)cc(=O)n12 | -74* | 1 | -2 | 1 | 6
CN1CCN(C(=O)CCCN2C(=O)/C(=C/c3ccccc3)SC2=S)CC1 | -30 | -14 | 1 | 7 | 2
SMILES | D1 antag | D1 potentiator | TRHR agonist | D1 ag | TRHR PAM
COc1ccc(S(=O)(=O)NCc2cc(=O)n(C)c(=O)n2C)cc1F | -13 | -2 | 0 | 3 | 7
CCOC(=O)C1CCCN(C(=O)c2cc3c(Cl)nc4ccccc4c3s2)C1 (stereo unspecified) | -19 | -4 | 0 | 7 | 0
COC(=O)c1ccccc1NC(=O)CSc1nnc2cc(C)c3cc(C)cc(C)c3n12 | 0 | 4 | -1 | 3 | -2
CC(=O)n1cc(/C=N/NC(=O)c2ccccc2O)c2ccccc21 | -7 | -3 | 1 | 3 | -3
COc1ccc(N=Cc2oc3ccc4ccccc4c3c2O)cc1 | -4 | 0 | 24 | 78* | -2
Cc1ccccc1OCC(=O)Nc1ccc2nc(SCC(N)=O)sc2c1 | -2 | -1 | 0 | 5 | -1
O=C(CN(c1ccccc1)S(=O)(=O)c1ccccc1)NCCSc1nc2ccccc2s1 | -63* | 1 | 1 | 8 | -6
Cc1ccc(NC(=O)CN(C)C(=O)c2ccc(-n3cncn3)c([N+](=O)[O-])c2)cc1 | -55* | -5 | 0 | 0 | 17
Cc1ccc(Nc2cc(C)nc3nncn23)c(C)c1 | 8 | 1 | -2 | 3 | 1
COc1ccc(OCCCCn2c(C3CC(=O)N(c4cccc(Cl)c4)C3)nc3ccccc32)cc1 (stereo unspecified) | -12 | -2 | 3 | 18 | -2
Cc1ccc(NC(=O)CSc2nc3ccccc3nc2Cc2ccccc2F)cc1F | 11 | 1 | -1 | 8 | 9
COc1ccc(N2CCN(C(=O)CCc3c(C)nc4cc(-c5cccc(F)c5)nn4c3C)CC2)cc1 | 21 | 0 | 0 | 0 | 37*
N#CCc1nn(Cc2ccc(F)cc2)c(=O)c2ccccc12 | -32* | -8 | 1 | 2 | -8
CCn1c(SCC(=O)Nc2nc3ccccc3s2)nnc1-c1ccc(Br)cc1 | -8 | -4 | 0 | 2 | 0
Cc1ccc(S(=O)(=O)N(Cc2nc(-c3cccc(C)c3)no2)C2CCCCC2)cc1 | 6 | -2 | 2 | 9 | 4
C=CCSC1=N/C(=C\c2ccsc2)C(=O)S1 | -4 | -2 | 0 | 3 | 1
Cc1ccc2onc(CC(=O)Nc3cccc(C(F)(F)F)c3)c2c1 | -75* | -6 | 1 | 0 | -19
CCOC(=O)c1cccc(NC(=O)c2ccc3snnc3c2)c1 | -23 | -4 | 0 | 14 | 4
O=C1COc2ccc(C(=O)COC(=O)CCSc3ccccc3)cc2N1 | -31* | -3 | -1 | 11 | -9
Cn1nc(C(F)(F)F)c(CN2CC(C)(C)C2=O)c1N1CCOCC1 | -31* | -5 | 0 | 0 | -5
O=C(c1ccc(S(=O)(=O)N2CCC(c3nc4ccccc4[nH]3)CC2)cc1)N1CCOCC1 | -89* | 8 | 0 | 2 | 7
S=c1[nH]nc(COc2ccccc2)n1/N=C/c1ccccc1Br | 8 | -4 | 0 | 3 | -6
O=C(O)c1cccc(N/N=C(\N=Nc2ccccc2)c2ccccc2)c1 | -9 | -8 | 0 | 3 | -4
CCCCNC(=S)Nc1ccc(Cl)cc1 | -33* | 3 | 0 | 10 | -2
O=C(CN1CCN(c2ccccc2F)CC1)c1c[nH]c2ccccc12 | -6 | -8 | 0 | 10 | -5
CCOc1cc(/C=N/NC(=O)C(=O)NCc2ccc3c(c2)OCO3)ccc1OCC(=O)N1CCOCC1 | -11 | -5 | 0 | 0 | -4
Cc1cc(NC(=O)c2ccc([N+](=O)[O-])cc2Cl)ccc1NC(=O)c1ccco1 | 7 | -8 | 0 | 2 | -2
CCC(=O)N1c2ccc(S(=O)(=O)N3CCC(C)CC3)cc2CC1C (stereo unspecified) | -21 | 5 | -1 | 3 | -4
